Reference: PubChem BioAssay AID1159580 (chemical genetic matrix, 2015)
Values joined by “and” are separate entries in the source; they are usually repeats but may differ in a detail not shown here. Equal entries are not always repeated. Among all 5,500 compounds or so, about 2,000 (36%) were called active. About 18% were inconclusive and are not listed. Cut-off read from the data, not from the text of the source: active = normalized growth mostly below about 0.91 (no sharp cut-off); inconclusive = no clear call, values can overlap the other calls; inactive = mostly above about 0.92. This is one part of the list.

Test: chemical genetic growth profiling, strain panel (AID 1159580);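 note: tested at 20 µM; growth read once vehicle control cultures reached saturation at 30 °C; 1 = growth at the plate median or of vehicle wells; lower values mean less growth of the strain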
Settings: S. cerevisiae deletion strains, growth OD

Measured: normalized growth

NC[C@H]1O[C@H](O[C@H]2C(O[C@@H]3O[C@H](CO)[C@@H](O)[C@H]3O)[C@@H](O)[C@H](N)C[C@@H]2N)[C@H](N)[C@@H](O)[C@@H]1O (some centres not stated)
inactive: locus YAL013W, strain DEP1, active compounds read low 1 | locus YAL021C, strain ccr4, active compounds read low 1.02 | locus YAL026C, strain drs2, active compounds read low 0.998 | locus YAL030W, strain snc1, active compounds read low 0.994 | locus YBL061C, strain skt5, active compounds read low 0.997 | locus YBR009C, strain hhf1, active compounds read low 0.975 | locus YBR021W, strain FUR4, active compounds read low 0.969 | locus YBR023C, strain chs3, active compounds read low 0.995 | locus YBR171W, strain sec66, active compounds read low 0.992 | locus YBR229C, strain ROT2, active compounds read low 0.99 | locus YBR231C, strain swc5, active compounds read low 0.998 | locus YBR279W, strain paf1, active compounds read low 0.999 | locus YCL011C, strain gbp2, active compounds read low 1 | locus YCL016C, strain dcc1, active compounds read low 0.996 | locus YCL029C, strain bik1, active compounds read low 0.987 | locus YCL061C, strain MRC1, active compounds read low 0.989 | locus YCL069W, strain vba3, active compounds read low 0.997 | locus YCR088W, strain abp1, active compounds read low 0.998 | locus YDL005C, strain med2, active compounds read low 1.01 | locus YDL035C, strain GPR1, active compounds read low 1.01 | locus YDL040C, strain nat1, active compounds read low 0.983 | locus YDL074C, strain BRE1, active compounds read low 0.985 | locus YDL101C, strain DUN1, active compounds read low 0.987 | locus YDL134C, strain PPH21, active compounds read low 0.988 | locus YDL185W, strain tfp1, active compounds read low 0.983 | locus YDL192W, strain arf1, active compounds read low 0.996 | locus YDR001C, strain nth1, active compounds read low 0.989 | locus YDR069C, strain doa4, active compounds read low 0.99 | locus YDR101C, strain arx1, active compounds read low 0.972 | locus YDR137W, strain rgp1, active compounds read low 1.02 | locus YDR150W, strain NUM1, active compounds read low 1 | locus YDR159W, strain sac3, active compounds read low 0.982 | locus YDR162C, strain NBP2, active compounds read low 1 | locus YDR195W, strain ref2 0.939 | locus YDR297W, strain sur2, active compounds read low 0.99 | locus YDR318W, strain mcm21, active compounds read low 0.996 | locus YDR334W, strain swr1, active compounds read low 0.997 | locus YDR335W, strain msn5, active compounds read low 0.994 | locus YDR388W, active compounds read low 0.992 | locus YDR392W, strain spt3, active compounds read low 0.918 | locus YDR502C, strain sam2, active compounds read low 0.998 | locus YEL003W, strain gim4, active compounds read low 1 | locus YEL037C, strain rad23, active compounds read low 0.995 | locus YEL061C, strain CIN8 (second series), active compounds read low 0.991 | locus YEL061C, strain CIN8, active compounds read low 0.999 | locus YER015W, strain faa2, active compounds read low 0.998 | locus YER016W, strain bim1, active compounds read low 0.993 | locus YER110C, active compounds read low 0.993 | locus YER111C, strain swi4, active compounds read low 0.977 | locus YER155C, strain BEM2 (second series), active compounds read low 0.974 | locus YER155C, strain BEM2, active compounds read low 0.957 | locus YER167W, strain BCK2, active compounds read low 1 | locus YFR010W, strain ubp6, active compounds read low 0.999 | locus YGL078C, strain dbp3, active compounds read low 0.988 | locus YGL086W, strain mad1, active compounds read low 0.994 | locus YGL167C, strain pmr1, active compounds read low 0.992 | locus YGL173C, strain kem1, active compounds read low 1 | locus YGL227W, strain vid30, active compounds read low 0.989 | locus YGL240W, strain doc1, active compounds read low 0.991 | locus YGL248W, strain PDE1, active compounds read low 0.994 | locus YGL253W, strain hxk2, active compounds read low 0.985 | locus YGR078C, strain PAC10, active compounds read low 0.994 | locus YGR135W, strain pre9, active compounds read low 0.985 | locus YGR229C, strain SMI1, active compounds read low 1.03 | locus YGR252W, strain gcn5, active compounds read low 1.08 | locus YHR013C, strain ard1, active compounds read low 0.976 | locus YHR027C, strain rpn1, active compounds read low 1 | locus YHR030C, strain SLT2, active compounds read low 0.994 and 0.986 | locus YHR079C, strain IRE1 (second series), active compounds read low 0.983 | locus YHR079C, strain IRE1, active compounds read low 0.993 | locus YHR094C, strain hxt1, active compounds read low 0.99 | locus YHR129C, strain ARP1, active compounds read low 0.986 | locus YHR142W, strain chs7, active compounds read low 1.01 | locus YHR200W, strain rpn10, active compounds read low 0.989 | locus YIL066C, strain RNR3, active compounds read low 0.991 | locus YIL073C, strain SPO22, active compounds read low 1.01 | locus YIL125W, strain kgd1, active compounds read low 1 | locus YIR030C, strain dcg1, active compounds read low 0.988 | locus YJL092W, strain hpr5, active compounds read low 0.994 | locus YJL095W, strain BCK1 (second series), active compounds read low 0.995 | locus YJL095W, strain BCK1, active compounds read low 0.984 and 1.02 | locus YJL115W, strain asf1, active compounds read low 0.995 | locus YJL129C, strain trk1, active compounds read low 1 | locus YJL134W, strain LCB3, active compounds read low 0.992 | locus YJL154C, strain vps35, active compounds read low 0.986 | locus YJL164C, strain tpk1, active compounds read low 1 | locus YJL166W, strain qcr8, active compounds read low 1.01 | locus YJL168C, strain set2, active compounds read low 0.986 | locus YJL187C, strain SWE1 (second series), active compounds read low 0.991 | locus YJL187C, strain SWE1, active compounds read low 0.997 | locus YJR043C, strain POL32, active compounds read low 0.994 | locus YJR066W, strain TOR1, active compounds read low 0.93
